This excerpt belongs to a sample that is enriched for hits.
TDP1 cell noCPT: qHTS for Inhibitors of human tyrosyl-DNA phosphodiesterase 1 (TDP1): qHTS in cells in absence of CPT; DT40 Tdp1-/- hTDP1 cells, no CPT, ATP luminescence, 48 h; Potency, µM (titrated, usually from 46.2 µM), for inactives: top-dose activity change, negative = growth inhibition, actives largely listed as inhibitors; 420,000 compounds, 15% hits; AID 686978, 2013; also: potency is read from the fitted curve at half-maximal effect; nearly all actives have a fitted effect of over 55% in size
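Readout: luminescence from CellTiter-Glo after 30 min in the dark at RT. Cells: DT40 Tdp1-/- with stable hTDP1, 400/well. Exposure: compounds alone, ≥48 hr, 37 °C.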
TDP1 cell CPT: qHTS for Inhibitors of human tyrosyl-DNA phosphodiesterase 1 (TDP1): qHTS in cells in presence of CPT; 420,000 compounds, 12% hits; Potency, µM (top dose mostly 46.2 µM), for the others: at the top dose activity change, negative = growth inhibition, most hits filed as inhibitors; chicken DT40 Tdp1-/-;hTDP1 cells + 20 nM CPT, ATP luminescence, 48 h; also: potency is read from the fitted curve at half-maximal effect; nearly all actives have a fitted effect of over 55% in size
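Chicken DT40 Tdp1-/- cells stably complemented with human TDP1 were seeded at 400 cells/well in medium containing 20 nM camptothecin, exposed to pin-transferred compounds, and grown at 37 °C for at least 48 hr. Viability was read as ATP luminescence.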
ALOX12 inh: Primary qHTS assay for inhibitors of human arachidonate 12S-lipoxygenase (ALOX12): Round 2; 580,000 compounds, 1.1% hits; Polyunsaturated fatty acid lipoxygenase ALOX12 (Homo sapiens), P18054; Potency, µM (top dose mostly 108 µM), for the others: top-dose activity change, negative = inhibition, usual class: inhibitors; AID 1671190, 2021; purified 12hLO, xylenol orange hydroperoxide absorbance; also: potency is read from the fitted curve at half-maximal effect
Target sequence (P18054 whole entry, looked up): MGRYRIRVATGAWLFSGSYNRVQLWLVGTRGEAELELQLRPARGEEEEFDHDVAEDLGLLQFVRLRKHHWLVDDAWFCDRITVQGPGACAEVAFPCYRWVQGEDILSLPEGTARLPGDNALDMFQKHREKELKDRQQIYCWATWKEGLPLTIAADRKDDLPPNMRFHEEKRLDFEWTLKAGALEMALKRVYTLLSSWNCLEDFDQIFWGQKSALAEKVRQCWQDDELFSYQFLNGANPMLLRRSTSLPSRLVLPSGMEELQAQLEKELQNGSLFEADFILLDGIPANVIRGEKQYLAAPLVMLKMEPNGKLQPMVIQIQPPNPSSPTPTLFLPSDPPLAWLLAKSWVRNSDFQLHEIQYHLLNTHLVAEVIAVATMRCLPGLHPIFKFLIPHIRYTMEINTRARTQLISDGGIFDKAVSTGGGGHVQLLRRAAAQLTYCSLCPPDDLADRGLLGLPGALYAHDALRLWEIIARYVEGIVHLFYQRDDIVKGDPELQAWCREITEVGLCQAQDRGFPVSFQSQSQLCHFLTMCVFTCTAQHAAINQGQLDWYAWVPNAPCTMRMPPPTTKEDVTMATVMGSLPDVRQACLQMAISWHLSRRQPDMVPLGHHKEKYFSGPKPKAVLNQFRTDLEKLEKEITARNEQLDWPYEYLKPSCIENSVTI
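Purified human 12hLO at 150 nM in 25 mM Hepes, 0.01% Triton X-100, pH 7.0, preincubated 15 min at room temperature with compound. Reaction started with 40 uM arachidonic acid, 30 min at room temperature. Hydroperoxide measured by Fe-xylenol orange, 573/405 nm absorbance ratio.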
HT1080NT lethal: qHTS for induction of synthetic lethality in tumor cells producing 2HG: qHTS for the HT-1080-NT fibrosarcoma cell line | Potency, µM (titrated, usually from 46.1 µM), inactives show at the top dose activity, negative = less viability, most hits filed as cytotoxic | 360,000 compounds, 1.6% hits | HT-1080-NT fibrosarcoma viability, CellTiter-Glo ATP luminescence, 48 h;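 also: NT is the 2HG producing partner of a matched IDH1 knockdown line; potency is read from the fitted curve at half-maximal effect; 0% = DMSO-treated cells and -100% = media-only wells without cells; nearly all actives have a fitted effect of over 55% in size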
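Toxicity toward the 2HG-producing NT line was scored as %Activity, normalised to DMSO and no-cell wells, from CellTiter-Glo luminescence after 48 hours' treatment.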
IL-1B inflam inh: qHTS for Inhibitors of Inflammasome Signaling: IL-1-beta AlphaLISA Primary Screen | THP-1 LPS/ATP IL-1B secretion, AlphaLISA, 16 h; stronger effect = lower value | activity change, % at 57.5 µM | 360,000 compounds, 4.7% hits; in the data active = activity change below about -50%; inconclusive = mostly about -30% to -49%
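Secreted IL-1B measured by AlphaLISA bead assay after 16 h compound exposure of THP-1 cells; compounds (final up to 57.5 uM) added 1 h before LPS (250 ng/mL) and ATP (1.25 mM) stimulation; lower signal means less secretion.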
HT1080 IDH1KD tx: qHTS for induction of synthetic lethality in tumor cells producing 2HG: qHTS for the HT-1080-IDH1KD cell line | HT-1080 IDH1 knockdown viability, ATP luminescence, 48 h | Potency, µM (titrated, usually from 46.1 µM), inactives show at the highest dose activity, negative = toxicity, most hits filed as cytotoxic | 360,000 compounds, 2% hits | AID 686971, 2013;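 also: potency is read from the fitted curve at half-maximal effect; 0% = DMSO wells and -100% = cell-free medium wells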
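HT-1080-IDH1KD cells (IDH1 knocked down), 750/well in RPMI with 5% FBS, treated with compound 48 h at 37 degrees C. Viability by CellTiter-Glo luminescence, normalised to DMSO and no-cell wells; concentration-response curves classed.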
Numbers without * were called inactive; ? = inconclusive; / = no result shown; [ ] = remark or other dose. Unless noted, calls follow the shape of the dose curve; as a rule, active = well fitted curve in the direction sought with a large enough effect; inconclusive = small, poorly fitted or top-dose-only effect, or another doubt; inactive = no such curve, though single readings can be large; an effect the other way counts as inactive or inconclusive. Unless noted, % is scaled to controls: 0 for no effect and ±100 for the full control effect.

SMILES | TDP1 cell noCPT | TDP1 cell CPT | ALOX12 inh | HT1080NT lethal | IL-1B inflam inh | HT1080 IDH1KD tx
CC(=O)C1=C(C)N(Cc2ccccc2)C(=O)N[C@H]1c1cccc(C(F)(F)F)c1 | ? | ? | -12% | -4% | 9 | -10%
COc1cc(C)cc2oc(=O)c(CC(=O)Nc3ccc(Cn4cncn4)cc3)c(C)c12 | / | / | 0% | / | / | /
S=c1[nH]nc(-c2ccco2)n1/N=C/C=C/c1ccco1 | ? | -17% | ? | 10% | 3 | 3%
CC(C)(C)C(=O)/C=c1/[nH]c(=O)/c(=C/c2cc(F)ccc2F)s1 | / | / | 36% | / | / | /
COc1ccccc1CCn1cnc(-c2ccc(Cl)cc2)c1CC(C)C | / | / | -26% | / | / | /
O=C(Nc1ccc2c(c1)CCCN2C(=O)c1ccco1)c1cc([N+](=O)[O-])ccc1Cl | ? | ? | ? | -19% | -87* | ?
COc1ccc(C(=O)N2CCC3(C2)C(=NC2CCCC2)NC(=O)N3c2cc(F)cc(F)c2)cc1 (stereo unspecified) | / | / | 7%[6.33 µM] | / | / | /
CC(=O)c1ccc(N2CCN(C(=O)Cn3cnc(S(=O)(=O)N4CCOCC4)c3)CC2)cc1 | / | / | -8% | / | / | /
CCNC(=S)NNC(=O)c1cc(-c2ccc(OC)cc2)nc2ccccc12 | 4.1µM* | 3.7µM* | ? | 10µM* | -4 | 18µM*
O=C1OC[C@H]2CCCN2C(=O)[C@@H](CC(=O)N(CCO)Cc2ccccc2)C/C=C\C[C@H]1Cc1ccc(F)cc1 | 18µM* | 13µM* | ? | 2% | -23 | -4%
CCCCCC(O)(c1ccc(OC)cc1)C(CN1CCOCC1)c1ccccc1 (stereo unspecified) | 10µM* | 16µM* | ? | ? | -30 | ?
Cc1ccc(NC(=O)C(=O)NCC(c2cccnc2)N2CCN(Cc3ccccc3)CC2)cc1Cl (stereo unspecified) | 7.3µM* | 10µM* | -26% | / | / | /
c1ccc(C(CNc2ncncn2)N2CCCCCC2)cc1 (stereo unspecified) | / | / | -16% | / | / | /
COc1cccc(C=Cc2nccc3ccccc23)c1OC | 16µM* | ? | ? | -28% | -58* | -26%
CNC(=O)N(O)C1N(/N=C/c2ccccc2F)C(=S)SC1(C)C (stereo unspecified) | 13% | -12% | 0% | -2% | 10 | 5%
CCOc1ccc(N(CC(=O)Nc2ccccc2OC)S(=O)(=O)c2ccccc2)cc1 | 1.2µM* | 1.2µM* | 3% | 2.1µM* | 50 | 1.6µM*
O=C(O)CCc1ccc(-c2ccccc2)n1CC(=O)Nc1ccccc1C(F)(F)F | -2% | -9% | 9% | / | / | /
C(=N\Nc1nc(-c2ccccc2)cs1)/c1cccnc1 | ? | 13µM* | ? | ? | -21 | ?
CCCC[C@H]1COCCS(=O)(=O)N1Cc1ccc(F)cc1 | ? | ? | 19% | 0% | -9 | 12%
CC(C)CNC(=S)NC(=O)c1ccc(F)cc1 | ? | 18µM* | 35µM* | -4% | 1 | -21%
Cc1cc(NC(=O)CCS(=O)(=O)c2nc(-c3ccccc3)cc(C(F)(F)F)n2)no1 | 1.8µM* | 1.6µM* | 0% | ? | -121* | -14%[9.24 µM]

Compound activity (PubChem BioAssay)
